Test results taken from PubChem BioAssay.
“And” between values parts separate entries of the source, which are not always exact repeats. Equal entries are not always repeated. The source made the active and inactive calls. Rule as the data show it: active = parasite load remaining mostly below about 12% (no sharp cut-off); inactive = mostly above about 10%.

assay: liver-stage malaria parasite growth inhibition, primary screen, cell-based, HepG2, luciferase luminescence, HepG2 viability (AID 624349);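 also: 100% = mean of DMSO negative control wells on the same plate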; details: P. berghei liver stage in HepG2, luciferase luminescence, concentration not given here; parasite load remaining: stronger effect = lower value; viability: measured here: HepG2 viability without parasites

Row | Structure (SMILES) | viability | parasite load remaining
1 | CN(C)CC[C@H](c1ccc(Cl)cc1)c1ccccn1 | 77.5% and 96.6% | 101% (inactive) and 66.4% (inactive)
2 | COc1ccc(C2Sc3ccccc3N(CCN(C)C)C(=O)C2OC(C)=O)cc1 (configuration not stated) | 88.6% and 96.1% | 163% (inactive) and 58.1% (inactive)
3 | Cc1c(-c2cnccn2)ssc1=S | 65% | 10.1% (inactive)
4 | Nc1nc(F)nc2c1ncn2[C@@H]1O[C@H](COP(=O)(O)O)[C@@H](O)[C@@H]1O | 105% | 22.2% (inactive)
5 | Cc1cc2nc3c(=O)[nH]c(=O)nc-3n(CC(O)C(O)C(O)CO)c2cc1C (configuration not stated) | 87.6% and 75.7% and 118% | 149% (inactive) and 66% (inactive) and 85.7% (inactive)
6 | N[C@@H](CC(=O)N1CCn2c(nnc2C(F)(F)F)C1)Cc1cc(F)c(F)cc1F | 95.5% | 48.9% (inactive)
